# Data: the supplement of paper PMC12340641
# Counter-ions that a name gives are not always drawn.
# Key:
# [1] = biological target: IKZF1 (dCK*-IKZF1 fusion in HEK293FT) (UniProt Q13422); assay: inhibition of IKZF1 HTRF signal (DMSO = 0%, pomalidomide 10 uM = 100%); higher = lower IKZF1 protein level; conditions: compound concentration: 5 uM, overnight (~20 h)
# Procedure, shortened: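 For percent inhibition of IKZF1 signal, each plate was normalised to vehicle and to a reference degrader. Cells were HEK293FT stably expressing an IKZF1 fusion, plated at 2000/well in 384-well format and treated overnight at 37 °C with 5 μM compound, one well each. Lysates were probed overnight with a commercial HTRF total-IKZF1 antibody kit, with the 665/620 nm ratio background-subtracted and vehicle and degrader fixed at 0% and 100%.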
# [2] = test system: HEK293FT dCK*-only; assay: relative growth in counter assay (no AraC = 100%, AraC + DMSO = 0%); higher = more growth rescue independent of IKZF1; conditions: compound concentration: 5 uM; AraC concentration: 0.3 uM; overnight pretreatment + 4 days AraC
# Procedure, shortened: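 HEK293FT cells carrying only an engineered kinase construct were plated at 300 per well (384-well) and given 5 μM compound 2 h later. Following overnight at 37 °C, a nucleoside suicide substrate (0.3 μM) plus medium was added for 4 days. Hoechst 33342-stained nuclei were imaged and counted on day 5, with 100% assigned to wells without suicide substrate and 0% to substrate plus vehicle on each plate.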
# [3] = test system: HEK293FT dCK*-IKZF1; assay: relative growth recovery (pomalidomide 10 uM = 100%, DMSO = 0%); higher = more growth rescue (IKZF1 fusion degradation); conditions: compound concentration: 5 uM; AraC concentration: 0.3 uM; overnight pretreatment + 4 days AraC
# Procedure, shortened: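 Means of duplicates from different days are given for growth recovery, normalised per plate against a reference degrader and vehicle. The reference degrader set the 100% level and vehicle the 0% level. HEK293FT cells stably expressing a deoxycytidine kinase–IKZF1 fusion (300/well, 384-well) received 5 μM compound 2 h after seeding and, after overnight at 37 °C, 0.3 μM of a nucleoside suicide substrate plus medium for 4 days. Nuclei stained with Hoechst 33342 were then counted by whole-well imaging on day 5.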
# Sequence of IKZF1 (dCK*-IKZF1 fusion in HEK293FT) (Q13422 whole entry, looked up, the tested form may be a part): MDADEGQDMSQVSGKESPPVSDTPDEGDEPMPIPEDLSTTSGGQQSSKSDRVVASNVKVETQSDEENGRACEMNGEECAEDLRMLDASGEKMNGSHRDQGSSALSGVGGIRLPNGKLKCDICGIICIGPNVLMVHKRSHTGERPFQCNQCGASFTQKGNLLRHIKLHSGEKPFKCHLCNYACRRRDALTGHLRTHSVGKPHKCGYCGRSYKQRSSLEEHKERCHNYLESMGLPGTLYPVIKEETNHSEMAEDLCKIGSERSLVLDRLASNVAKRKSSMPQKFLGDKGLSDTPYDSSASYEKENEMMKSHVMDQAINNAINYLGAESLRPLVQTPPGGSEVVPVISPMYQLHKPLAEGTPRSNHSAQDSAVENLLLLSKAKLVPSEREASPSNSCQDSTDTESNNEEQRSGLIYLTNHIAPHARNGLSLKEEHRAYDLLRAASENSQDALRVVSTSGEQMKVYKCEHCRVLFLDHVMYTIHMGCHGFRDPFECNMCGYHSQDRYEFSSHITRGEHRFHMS
Compound,inhibition of IKZF1 HTRF signal [1],relative growth in counter assay [2],relative growth recovery [3]
O=C(Nc1cccc(C(F)(F)F)c1)Nc1ccc(Br)cc1-c1nnn[nH]1,-23.4%,-0.22%,-2.33%
Clc1ccc(CSC(Cn2ccnc2)c2ccc(Cl)cc2Cl)cc1 (stereo unspecified) [Sulconazole Nitrate],-32.3%,-8.02%,-2.21%
CNCCC(Oc1ccc(C(F)(F)F)cc1)c1ccccc1 (stereo unspecified) [Fluoxetine HCl],-26.7%,-5.41%,1.15%
COC(=O)C1=C(C)NC(C)=C(C(=O)OC/C=C/c2ccccc2)C1c1cccc([N+](=O)[O-])c1 (stereo unspecified) [Pranidipine],13.9%,-3.72%,-0.3%
COc1cc(N2CCC(N3CCN(C(=O)CNc4cccc5c4C(=O)N(C4CCC(=O)NC4=O)C5=O)CC3)CC2)ccc1Nc1ncc(Cl)c(Nc2ccccc2P(C)(C)=O)n1 (stereo unspecified),111%,-29.6%,-0.385%
CN(C)CC(O)Cn1c2ccc(Br)cc2c2cc(Br)ccc21 (stereo unspecified) [wiskostatin],-32.4%,-9.92%,-2.88%
CN[C@H]1CC[C@@H](c2ccc(Cl)c(Cl)c2)c2ccccc21,-23.8%,0.69%,-1.94%
C=C(NNC(=S)NNC(=S)Nc1ccccc1Cl)c1ccccn1,0.77%,-34.8%,-12.8%
CC1CC(OC(=O)C(O)c2ccccc2)CC(C)(C)C1 (stereo unspecified),-11.2%,0.99%,-2.85%
Clc1ccc2c(NCCNc3ccnc4cc(Cl)ccc34)ccnc2c1,-19.4%,-2.86%,-1.39%
CSCC[C@H](N)C(=O)O [L-methionine],-9.26%,-0.43%,1.19%
Oc1cc2c(cc1O)[C@@H]1c3ccc(O)c(O)c3OC[C@]1(O)C2 [Hematoxylin (Hydroxybrazilin)],-6.3%,-6.89%,-1.47%
